Experimental findings from ChEMBL document CHEMBL1961873, “Compounds: GSK PKIS; Assays: Nanosyn kinase panel” (2012) are described below.

Assay [1] concerns the target T1, Serine/threonine-protein kinase Nek9 (Homo sapiens) (UniProt Q8TD19).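 Also: each value is a mean percent inhibition of NEK9.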
T1 sequence (whole entry): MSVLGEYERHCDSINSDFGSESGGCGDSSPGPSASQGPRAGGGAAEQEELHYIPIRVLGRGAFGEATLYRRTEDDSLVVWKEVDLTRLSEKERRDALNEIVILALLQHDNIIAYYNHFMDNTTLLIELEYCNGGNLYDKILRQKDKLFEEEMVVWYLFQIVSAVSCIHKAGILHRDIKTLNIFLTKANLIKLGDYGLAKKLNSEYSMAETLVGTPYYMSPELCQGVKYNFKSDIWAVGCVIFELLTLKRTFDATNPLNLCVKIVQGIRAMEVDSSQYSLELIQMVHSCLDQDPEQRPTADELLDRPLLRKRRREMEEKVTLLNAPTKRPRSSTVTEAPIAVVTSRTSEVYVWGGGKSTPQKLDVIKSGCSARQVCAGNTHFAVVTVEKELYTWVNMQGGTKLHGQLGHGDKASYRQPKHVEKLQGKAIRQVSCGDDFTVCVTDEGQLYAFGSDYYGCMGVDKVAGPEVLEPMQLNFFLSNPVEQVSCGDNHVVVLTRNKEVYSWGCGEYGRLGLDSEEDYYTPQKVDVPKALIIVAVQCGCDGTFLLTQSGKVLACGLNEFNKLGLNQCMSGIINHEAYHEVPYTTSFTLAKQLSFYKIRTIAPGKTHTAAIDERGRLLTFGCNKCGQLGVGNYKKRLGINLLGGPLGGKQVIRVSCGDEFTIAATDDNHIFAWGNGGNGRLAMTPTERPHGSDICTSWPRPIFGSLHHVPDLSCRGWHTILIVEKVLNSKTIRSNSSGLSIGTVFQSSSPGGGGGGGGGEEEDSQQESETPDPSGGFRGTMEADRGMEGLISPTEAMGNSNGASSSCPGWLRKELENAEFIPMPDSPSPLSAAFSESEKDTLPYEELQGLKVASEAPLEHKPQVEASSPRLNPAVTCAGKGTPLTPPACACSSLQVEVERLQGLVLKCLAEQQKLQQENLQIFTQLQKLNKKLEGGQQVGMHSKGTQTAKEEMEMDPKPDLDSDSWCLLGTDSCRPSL
As to conditions: at 1 µM.

Assay [2] deals with Serine/threonine-protein kinase PLK1 (Homo sapiens) (UniProt P53350). As to conditions: at 0.1 µM.
Serine/threonine-protein kinase PLK1 (Homo sapiens), sequence (P53350 whole entry): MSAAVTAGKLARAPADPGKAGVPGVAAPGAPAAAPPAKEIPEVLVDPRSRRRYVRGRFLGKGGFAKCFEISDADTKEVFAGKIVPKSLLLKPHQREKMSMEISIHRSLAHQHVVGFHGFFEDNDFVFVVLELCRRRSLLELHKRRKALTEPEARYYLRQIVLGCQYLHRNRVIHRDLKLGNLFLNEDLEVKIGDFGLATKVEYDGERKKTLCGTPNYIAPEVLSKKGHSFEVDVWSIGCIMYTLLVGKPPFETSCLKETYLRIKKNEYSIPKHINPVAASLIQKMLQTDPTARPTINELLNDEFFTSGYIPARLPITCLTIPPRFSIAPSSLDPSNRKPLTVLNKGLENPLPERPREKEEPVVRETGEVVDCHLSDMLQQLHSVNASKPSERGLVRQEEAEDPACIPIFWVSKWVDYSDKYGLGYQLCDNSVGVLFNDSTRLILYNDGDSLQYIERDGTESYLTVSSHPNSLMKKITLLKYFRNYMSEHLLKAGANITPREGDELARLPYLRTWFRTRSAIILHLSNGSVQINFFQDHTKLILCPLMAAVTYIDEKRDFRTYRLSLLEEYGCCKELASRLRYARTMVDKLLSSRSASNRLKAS
Assay [3] shares this target. As to conditions: at 1 µM.
For assay [4], the target named is T2, Dual specificity protein kinase TTK (Homo sapiens) (UniProt P33981).
T2 sequence (whole entry): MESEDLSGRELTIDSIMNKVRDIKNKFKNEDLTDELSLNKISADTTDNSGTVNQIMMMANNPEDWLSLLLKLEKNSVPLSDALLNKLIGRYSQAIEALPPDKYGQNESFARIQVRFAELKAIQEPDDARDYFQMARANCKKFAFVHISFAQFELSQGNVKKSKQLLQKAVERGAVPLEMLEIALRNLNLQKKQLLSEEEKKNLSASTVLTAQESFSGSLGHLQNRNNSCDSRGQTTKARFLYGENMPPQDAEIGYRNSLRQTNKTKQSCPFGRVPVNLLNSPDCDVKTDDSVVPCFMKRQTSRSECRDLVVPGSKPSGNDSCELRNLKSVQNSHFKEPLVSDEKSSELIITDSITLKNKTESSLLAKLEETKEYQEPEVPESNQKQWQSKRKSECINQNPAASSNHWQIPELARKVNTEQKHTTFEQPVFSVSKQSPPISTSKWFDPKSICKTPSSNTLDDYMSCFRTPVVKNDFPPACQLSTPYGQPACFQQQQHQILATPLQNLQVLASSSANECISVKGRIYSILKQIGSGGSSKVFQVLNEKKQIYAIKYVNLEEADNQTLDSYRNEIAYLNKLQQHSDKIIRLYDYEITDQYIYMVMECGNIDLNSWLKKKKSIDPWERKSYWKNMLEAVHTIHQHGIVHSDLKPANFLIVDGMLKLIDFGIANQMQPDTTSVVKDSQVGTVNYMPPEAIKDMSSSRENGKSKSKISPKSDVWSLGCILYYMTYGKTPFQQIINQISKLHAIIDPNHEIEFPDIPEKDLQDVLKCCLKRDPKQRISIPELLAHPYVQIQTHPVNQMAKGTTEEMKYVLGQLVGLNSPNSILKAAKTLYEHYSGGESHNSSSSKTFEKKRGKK
As to conditions: at 0.1 µM.

Assay [5] concerns T3, Receptor-type tyrosine-protein kinase FLT3 (Homo sapiens), P36888 [D835Y].
T3 sequence (whole entry): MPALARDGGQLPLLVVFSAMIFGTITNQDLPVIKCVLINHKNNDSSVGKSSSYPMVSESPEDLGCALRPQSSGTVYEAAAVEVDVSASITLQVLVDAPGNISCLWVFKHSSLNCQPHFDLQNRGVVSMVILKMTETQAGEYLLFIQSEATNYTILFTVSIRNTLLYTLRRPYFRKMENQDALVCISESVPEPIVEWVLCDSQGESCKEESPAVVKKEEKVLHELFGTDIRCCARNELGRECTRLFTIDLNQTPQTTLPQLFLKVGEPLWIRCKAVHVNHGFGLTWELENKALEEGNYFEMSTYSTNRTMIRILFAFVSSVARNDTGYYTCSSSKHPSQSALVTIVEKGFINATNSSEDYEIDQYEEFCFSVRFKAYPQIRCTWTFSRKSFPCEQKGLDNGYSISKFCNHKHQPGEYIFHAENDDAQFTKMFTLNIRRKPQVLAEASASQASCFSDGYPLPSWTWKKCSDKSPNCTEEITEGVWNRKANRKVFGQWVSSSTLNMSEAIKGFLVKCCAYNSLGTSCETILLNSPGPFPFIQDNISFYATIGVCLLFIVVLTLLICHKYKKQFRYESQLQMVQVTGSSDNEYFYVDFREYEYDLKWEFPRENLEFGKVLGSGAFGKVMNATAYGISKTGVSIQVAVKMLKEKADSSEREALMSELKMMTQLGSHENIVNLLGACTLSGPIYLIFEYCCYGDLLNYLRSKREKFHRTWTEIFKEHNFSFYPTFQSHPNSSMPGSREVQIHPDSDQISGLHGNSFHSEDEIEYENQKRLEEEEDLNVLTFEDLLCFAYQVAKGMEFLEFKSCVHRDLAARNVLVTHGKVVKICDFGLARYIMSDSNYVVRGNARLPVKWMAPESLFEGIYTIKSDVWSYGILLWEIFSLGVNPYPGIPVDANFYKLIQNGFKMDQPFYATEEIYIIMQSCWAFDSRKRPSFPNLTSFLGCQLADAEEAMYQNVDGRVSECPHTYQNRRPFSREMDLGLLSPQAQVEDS
The settings on record: at 1 µM.

The target of assay [6] is Vascular endothelial growth factor receptor 3 (Homo sapiens) (UniProt P35916). As to conditions: at 0.1 µM.
Vascular endothelial growth factor receptor 3 (Homo sapiens), sequence (P35916 whole entry): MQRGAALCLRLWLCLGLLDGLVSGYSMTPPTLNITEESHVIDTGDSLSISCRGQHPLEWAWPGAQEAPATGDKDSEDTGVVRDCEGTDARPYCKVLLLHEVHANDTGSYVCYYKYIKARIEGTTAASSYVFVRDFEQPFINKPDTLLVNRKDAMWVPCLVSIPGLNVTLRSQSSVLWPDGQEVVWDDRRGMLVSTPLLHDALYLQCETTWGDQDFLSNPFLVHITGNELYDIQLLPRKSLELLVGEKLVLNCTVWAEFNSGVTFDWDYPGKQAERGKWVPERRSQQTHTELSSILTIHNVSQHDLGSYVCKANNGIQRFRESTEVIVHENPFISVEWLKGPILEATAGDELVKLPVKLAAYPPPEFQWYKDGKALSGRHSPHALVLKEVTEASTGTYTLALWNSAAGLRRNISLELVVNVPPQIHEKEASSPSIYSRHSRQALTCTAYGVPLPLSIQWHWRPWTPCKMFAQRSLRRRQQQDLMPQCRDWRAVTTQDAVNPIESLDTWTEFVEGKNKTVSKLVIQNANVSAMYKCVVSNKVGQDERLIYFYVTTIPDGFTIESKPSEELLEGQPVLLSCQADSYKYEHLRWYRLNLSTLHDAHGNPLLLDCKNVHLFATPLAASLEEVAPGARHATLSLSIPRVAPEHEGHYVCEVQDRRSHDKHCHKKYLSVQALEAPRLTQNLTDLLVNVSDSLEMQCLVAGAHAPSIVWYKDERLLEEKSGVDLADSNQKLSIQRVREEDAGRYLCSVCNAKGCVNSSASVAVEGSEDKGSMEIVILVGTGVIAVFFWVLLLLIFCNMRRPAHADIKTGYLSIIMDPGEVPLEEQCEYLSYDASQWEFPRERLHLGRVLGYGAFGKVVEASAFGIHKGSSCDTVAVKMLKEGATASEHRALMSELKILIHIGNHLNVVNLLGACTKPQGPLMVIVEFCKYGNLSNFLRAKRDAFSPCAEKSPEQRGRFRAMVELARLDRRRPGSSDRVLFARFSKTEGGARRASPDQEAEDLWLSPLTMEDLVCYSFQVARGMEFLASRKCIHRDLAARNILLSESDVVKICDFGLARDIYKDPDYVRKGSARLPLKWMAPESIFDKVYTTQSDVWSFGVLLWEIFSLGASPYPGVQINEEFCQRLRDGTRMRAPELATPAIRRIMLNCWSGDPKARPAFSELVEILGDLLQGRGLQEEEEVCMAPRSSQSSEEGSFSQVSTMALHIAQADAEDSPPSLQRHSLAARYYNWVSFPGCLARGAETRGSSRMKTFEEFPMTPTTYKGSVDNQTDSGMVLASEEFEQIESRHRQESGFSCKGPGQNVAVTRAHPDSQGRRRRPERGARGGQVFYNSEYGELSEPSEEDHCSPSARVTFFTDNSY
The target of assay [7] is Macrophage colony-stimulating factor 1 receptor (Homo sapiens) (UniProt P07333). The settings on record: at 0.1 µM.
Macrophage colony-stimulating factor 1 receptor (Homo sapiens), sequence (P07333 whole entry): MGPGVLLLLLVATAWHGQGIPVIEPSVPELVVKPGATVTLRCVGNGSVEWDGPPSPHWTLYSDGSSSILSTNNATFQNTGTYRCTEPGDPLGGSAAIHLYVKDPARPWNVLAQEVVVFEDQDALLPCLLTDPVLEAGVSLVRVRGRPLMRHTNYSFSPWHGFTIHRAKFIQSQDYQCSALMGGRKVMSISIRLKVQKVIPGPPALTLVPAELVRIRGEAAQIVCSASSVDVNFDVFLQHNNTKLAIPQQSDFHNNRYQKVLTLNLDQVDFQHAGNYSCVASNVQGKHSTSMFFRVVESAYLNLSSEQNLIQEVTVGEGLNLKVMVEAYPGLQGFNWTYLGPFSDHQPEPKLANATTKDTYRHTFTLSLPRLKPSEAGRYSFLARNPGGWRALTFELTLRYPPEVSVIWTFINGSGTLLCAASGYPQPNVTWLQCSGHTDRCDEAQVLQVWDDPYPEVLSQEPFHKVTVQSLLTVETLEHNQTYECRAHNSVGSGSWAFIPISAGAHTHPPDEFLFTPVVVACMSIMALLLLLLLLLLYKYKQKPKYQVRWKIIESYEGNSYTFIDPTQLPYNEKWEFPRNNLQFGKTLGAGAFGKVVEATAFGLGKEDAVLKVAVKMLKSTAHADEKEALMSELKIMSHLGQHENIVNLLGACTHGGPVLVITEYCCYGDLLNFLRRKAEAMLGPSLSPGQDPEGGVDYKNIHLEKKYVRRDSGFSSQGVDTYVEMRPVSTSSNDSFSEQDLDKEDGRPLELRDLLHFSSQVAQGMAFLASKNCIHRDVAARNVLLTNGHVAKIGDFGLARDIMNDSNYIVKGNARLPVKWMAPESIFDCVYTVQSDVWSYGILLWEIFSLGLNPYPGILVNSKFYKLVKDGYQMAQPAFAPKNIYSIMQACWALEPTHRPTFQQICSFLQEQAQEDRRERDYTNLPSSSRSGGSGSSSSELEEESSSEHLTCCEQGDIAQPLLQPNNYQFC
The target is the same in assay [8]. The settings on record: at 1 µM.
Assay [9] concerns the target Tyrosine-protein kinase Fyn (Homo sapiens) (UniProt P06241). The settings on record: at 0.1 µM.
Assay [10] shares this target. The settings on record: at 1 µM.
For assay [11], the target named is Tyrosine-protein kinase HCK (Homo sapiens) (UniProt P08631). The settings on record: at 0.1 µM.
Assay [12] has the same target. As to conditions: at 1 µM.
The target in assay [13] is Insulin-like growth factor 1 receptor (Homo sapiens) (UniProt P08069). As to conditions: at 0.1 µM.
Assay [14] has the same target. The settings on record: at 1 µM.
Assay [15] addresses Insulin receptor (Homo sapiens) (UniProt P06213). As to conditions: at 0.1 µM.
The target is the same in assay [16]. As to conditions: at 1 µM.
Assay [17] has as its target Insulin receptor-related protein (Homo sapiens) (UniProt P14616). The settings on record: at 0.1 µM.
The target is the same in assay [18]. As to conditions: at 1 µM.
Assay [19] deals with T4, Tyrosine-protein kinase ITK/TSK (Homo sapiens) (UniProt Q08881).
T4 sequence (whole entry): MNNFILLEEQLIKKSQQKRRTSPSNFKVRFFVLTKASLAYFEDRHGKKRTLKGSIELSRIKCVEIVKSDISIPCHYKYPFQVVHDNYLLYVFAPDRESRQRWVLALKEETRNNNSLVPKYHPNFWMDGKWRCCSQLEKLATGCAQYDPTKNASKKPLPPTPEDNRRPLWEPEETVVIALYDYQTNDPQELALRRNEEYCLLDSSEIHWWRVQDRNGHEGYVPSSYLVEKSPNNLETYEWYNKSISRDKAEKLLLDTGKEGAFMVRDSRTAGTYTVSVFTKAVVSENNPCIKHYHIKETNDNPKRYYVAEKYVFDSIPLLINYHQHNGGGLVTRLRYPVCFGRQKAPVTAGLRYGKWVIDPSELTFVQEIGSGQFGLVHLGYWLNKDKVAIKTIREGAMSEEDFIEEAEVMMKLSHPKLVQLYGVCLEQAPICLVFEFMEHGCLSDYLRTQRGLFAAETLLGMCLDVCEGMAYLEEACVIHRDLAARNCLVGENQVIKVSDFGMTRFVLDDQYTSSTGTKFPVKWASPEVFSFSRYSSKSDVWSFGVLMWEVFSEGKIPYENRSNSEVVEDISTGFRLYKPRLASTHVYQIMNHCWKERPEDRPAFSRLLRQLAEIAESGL
As to conditions: at 0.1 µM.

The target of assay [20] is Vascular endothelial growth factor receptor 3 (Homo sapiens) (UniProt P35916). The settings on record: at 1 µM.

Insulin receptor (Homo sapiens), sequence (P06213 28-758 limits assumed): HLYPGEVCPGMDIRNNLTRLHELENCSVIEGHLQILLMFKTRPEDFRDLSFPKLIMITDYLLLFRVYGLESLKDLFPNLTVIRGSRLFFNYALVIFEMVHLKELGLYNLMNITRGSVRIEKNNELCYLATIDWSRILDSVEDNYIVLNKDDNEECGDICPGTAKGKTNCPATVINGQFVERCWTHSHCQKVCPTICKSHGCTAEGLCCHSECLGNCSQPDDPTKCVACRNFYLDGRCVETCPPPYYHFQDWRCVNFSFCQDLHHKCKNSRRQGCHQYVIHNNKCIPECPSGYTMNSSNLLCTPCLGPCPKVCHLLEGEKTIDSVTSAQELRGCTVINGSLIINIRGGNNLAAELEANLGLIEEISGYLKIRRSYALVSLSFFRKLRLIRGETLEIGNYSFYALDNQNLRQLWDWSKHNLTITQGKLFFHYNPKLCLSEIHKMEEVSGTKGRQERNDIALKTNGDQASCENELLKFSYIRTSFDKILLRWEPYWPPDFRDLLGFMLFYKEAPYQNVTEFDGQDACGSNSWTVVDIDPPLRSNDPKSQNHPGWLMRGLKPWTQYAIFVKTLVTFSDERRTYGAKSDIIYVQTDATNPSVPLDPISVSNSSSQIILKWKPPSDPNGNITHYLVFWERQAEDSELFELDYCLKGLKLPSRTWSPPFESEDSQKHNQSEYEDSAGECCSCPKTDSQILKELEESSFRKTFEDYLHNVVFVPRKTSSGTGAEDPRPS
Insulin receptor (Homo sapiens), sequence (P06213 763-1382 limits assumed): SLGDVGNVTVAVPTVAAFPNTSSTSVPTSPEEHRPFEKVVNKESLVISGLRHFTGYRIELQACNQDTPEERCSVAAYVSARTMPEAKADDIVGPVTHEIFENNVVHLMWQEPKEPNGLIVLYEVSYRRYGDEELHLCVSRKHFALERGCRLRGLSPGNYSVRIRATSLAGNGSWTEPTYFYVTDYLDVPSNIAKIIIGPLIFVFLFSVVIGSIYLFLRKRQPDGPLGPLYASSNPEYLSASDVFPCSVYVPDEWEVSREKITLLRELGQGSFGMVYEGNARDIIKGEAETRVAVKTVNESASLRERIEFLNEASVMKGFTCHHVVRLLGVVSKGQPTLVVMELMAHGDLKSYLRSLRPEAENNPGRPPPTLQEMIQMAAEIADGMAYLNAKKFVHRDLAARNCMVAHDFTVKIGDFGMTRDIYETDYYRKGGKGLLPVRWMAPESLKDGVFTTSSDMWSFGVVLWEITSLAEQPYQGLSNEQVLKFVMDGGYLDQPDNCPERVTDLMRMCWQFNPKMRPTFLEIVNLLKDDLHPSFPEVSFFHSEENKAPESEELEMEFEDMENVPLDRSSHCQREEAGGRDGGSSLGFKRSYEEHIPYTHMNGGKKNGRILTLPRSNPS
Tyrosine-protein kinase Fyn (Homo sapiens), sequence (P06241 2-537 limits assumed): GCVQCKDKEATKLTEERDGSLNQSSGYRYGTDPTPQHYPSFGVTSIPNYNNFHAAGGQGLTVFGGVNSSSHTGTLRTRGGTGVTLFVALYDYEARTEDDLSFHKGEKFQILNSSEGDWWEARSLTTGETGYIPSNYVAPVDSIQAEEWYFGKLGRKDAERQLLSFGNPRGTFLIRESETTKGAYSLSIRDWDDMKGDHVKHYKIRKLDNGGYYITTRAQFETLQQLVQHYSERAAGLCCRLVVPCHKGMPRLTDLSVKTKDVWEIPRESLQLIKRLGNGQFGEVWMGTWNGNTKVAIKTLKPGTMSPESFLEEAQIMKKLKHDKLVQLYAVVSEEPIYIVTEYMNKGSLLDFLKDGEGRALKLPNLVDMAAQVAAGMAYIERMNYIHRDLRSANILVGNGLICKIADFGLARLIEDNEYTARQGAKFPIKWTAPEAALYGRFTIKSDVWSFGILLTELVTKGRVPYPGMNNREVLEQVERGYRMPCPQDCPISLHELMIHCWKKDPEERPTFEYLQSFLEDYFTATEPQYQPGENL

One may read the inhibition as the change of the read-out against control, counted positive when it falls. With `Cc1cc(O)cc(C)c1/C=C/c1cncc(-c2nn[nH]n2)c1`, the inhibition is 8.64% in [1]; 3.41% in assay [2]; 4.38% in assay [3]; 7.11% in assay [4]; -0.25% in assay [5]; -9.76% in assay [6]. Moreover, the inhibition turned out to be 8.02% in assay [7]; 36.1% in [8]; 3.99% in assay [9]; 52.3% in [10]; 20.6% in assay [11]; 74.9% in assay [12]. Moreover, the inhibition in assay [13] was -3.59%; in assay [14] it was -2.05%; in assay [15], 7.59%; in assay [16] it was 8.18%; in assay [17], 2.98%; in assay [18], 2.21%. In assay [19], the inhibition is -2.15%.
In the case of `Cc1ccc(NC(=O)c2ccnc(N3CCCC3)c2)cc1-c1ccc(C(=O)NCC2CC2)cc1`, the inhibition in assay [1] was 6.52%; in assay [2] it was 3.7%; in [3] it was 4.57%; in assay [4], 15.4%; in assay [5] it was 1.51%; in assay [6], -7.96%. In addition, the inhibition in [7] was 1.57%; in [8] it was 2.74%; in assay [9], -2.42%; in assay [10], -1.49%; in assay [11], 4.55%; in assay [12], 10.7%. Besides, the inhibition was -4.41% in [13]; -3.36% in [14]; 6.4% in [15]; 11.3% in [16]; 2.43% in assay [17]; 2.2% in assay [18]. Besides, the inhibition in assay [19] was -1.68%.
Turning to `COc1ccc(-c2nn3ncccc3c2-c2ccnc(Nc3ccc(Cl)c(C(F)(F)F)c3)n2)cc1`, the inhibition in [1] is 6.74%; in assay [2] it was 0.21%; in assay [3] it was 3.01%; in [4], 5.35%; in assay [5], -6.5%; in assay [6] it was -0.61%. Also, the inhibition in assay [20] is 3.27%; in assay [7], -1.71%; in assay [8], 5.03%; in [9], 3.8%; in [10] it was 6.37%; in [11], 1.57%. In addition, the inhibition in assay [12] was 4.58%; in assay [13], 0.1%; in assay [14] it was -0.08%; in assay [15], 3.14%; in [16], 2.37%; in assay [17], -1.6%. For the same compound, the results for the inhibition in assay [18] and in [19] were 1.11% and 0.94%, respectively.
As to `O=C(Nc1n[nH]c2nc(-c3ccco3)c(Br)cc12)C1CC1`, the inhibition in assay [1] is 3.52%; in assay [2], 4.46%; in assay [3], 4.35%; in [4], 4.94%; in assay [5] it was 5.36%; in [6], 1.95%. The inhibition in assay [20] stood at 9.43%; in assay [7], 0.44%; in assay [8], 1.78%; in assay [9], 3.33%; in assay [10] it was 1.8%; in assay [11] it was 5.5%. The inhibition in [12] is 9.03%; in assay [13] it was 2.77%; in assay [14] it was 3.89%; in assay [15] it was 3.98%; in assay [17] it was 2.25%; in [18], 1.49%. For the same compound, the inhibition in assay [19] stood at 3.8%.
